The panel holds about 83,000 compounds, 20% with a hit somewhere; the sample as a whole holds those more often.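 Single-concentration screen, 48 h exposure, 96-well plates. Endpoint: percent growth. Below 10 = active.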 A number with no mark means an inactive call. Calls of active or inactive are those of the source.
How the values were obtained:
Experiment in all cases: NCI-60 one-dose screen, 48 h (100 = growth as untreated, 0 = no growth, -100 = all killed)
Conditions in all cases: 10 µM unless noted
[1] = test system: NCI-H23 lung
[2] = test system: NCI-H226 lung
[3] = test system: NCI-H322M lung
[4] = test system: HOP-62 NSCLC
[5] = test system: NCI-H460 lung
[6] = test system: HOP-92 NSCLC
[7] = test system: NCI-H522 lung
[8] = test system: A549/ATCC NSCLC
[9] = test system: 786-0 renal
[10] = test system: COLO 205 colon
[11] = test system: DU-145 prostate
[12] = test system: K-562 leukemia
[13] = test system: MALME-3M melanoma
[14] = test system: MDA-MB-231 breast
[15] = test system: RXF 393 renal
[16] = test system: SF-268 CNS
[17] = test system: SF-295 CNS
[18] = test system: SF-539 CNS
[19] = test system: UACC-257 melanoma
[20] = test system: M14 melanoma

Structure (SMILES)	growth [1]	growth [2]	growth [3]	growth [4]	growth [5]	growth [6]	growth [7]	growth [8]	growth [9]	growth [10]	growth [11]	growth [12]	growth [13]	growth [14]	growth [15]	growth [16]	growth [17]	growth [18]	growth [19]	growth [20]
CCC(O)(CN)c1ccccc1 (centres undefined)	101%	92.4%	102%	97.3%	107%	93.1%	79.2%	86.6%	97.8%	102%	107%	107%	101%	101%	110%	100%	92.6%	99%	91.9%	95%
CC(=O)O[C@H](C[C@H](C(C)C)N(C)C(=O)[C@@H](NC(=O)[C@H]1CCCCN1C)C(C)C)c1nc(C(=O)N[C@@H](Cc2ccccc2)C[C@H](C)C(=O)O)c(C(C)C)s1	22.9%	58.9%	35.8%	20%	6.51% (active)	51.5%	-21.1% (active)	8.67% (active)	16%	-60% (active)	-0.791% (active)	6.34% (active)	64.9%	12.9%	44.1%	27.7%	-0.193% (active)	-10.7% (active)	41.5%	–
CC(=O)OCc1cc[c]([Hg][Cl])o1	58.8%	81.5%	98.7%	91.4%	84.9%	53.8%	-53.6% (active)	73.9%	24.5%	-1.94% (active)	84.2%	7.96% (active)	-39.7% (active)	26%	-38.7% (active)	22.5%	78.1%	44.2%	53.5%	–
NC(=O)c1c(Br)n(C2OC(CO)C(O)C2O)c2ncnc(N)c12 (centres undefined)	9.8% (active)	54.1%	21.7%	12%	11.8%	3.71% (active)	-18.7% (active)	12.9%	25.9%	-12.9% (active)	1.13% (active)	1.67% (active)	13.2%	50.6%	-16.4% (active)	20.1%	38.9%	13.7%	-0.624% (active)	–
CN(C)CCCOc1ccc2c(c1)c(C(=O)C(=O)NCCO)cn2Cc1ccccc1	95.6%	103%	105%	100%	105%	92.1%	99%	105%	93.3%	107%	106%	106%	97.1%	104%	89.1%	97.7%	103%	103%	102%	–
CC(=O)O[C@H](C[C@H](C(C)C)N(C)C(=O)[C@@H](NC(=O)[C@H]1CCCCN1C)C(C)(C)C)c1nc(C(=O)N[C@@H](Cc2ccccc2)C[C@H](C)C(=O)O)cs1	37.8%	61.4%	41.8%	19.7%	4.25% (active)	35.3%	-24.7% (active)	9.66% (active)	11.1%	-59.1% (active)	0.642% (active)	5.51% (active)	66.7%	6.25% (active)	39.5%	24.1%	-0.638% (active)	-10.9% (active)	47%	–
Cc1ccc2c(C(C[N+](=O)[O-])c3cccs3)c(-c3ccccc3)[nH]c2c1 (centres undefined)	38.4%	46.4%	54.7%	26.2%	11.3%	25.5%	-3.71% (active)	28.8%	38.6%	6.75% (active)	28.1%	10.8%	50.9%	44.1%	13.8%	37.7%	7.69% (active)	6.62% (active)	30%	–
O=C1NC(=O)C(=Cc2ccc(OCCCCC3CCCCC3)c(Cl)c2)C(=O)N1	96.7%	102%	105%	89.7%	93.8%	87.4%	81.1%	92.6%	88.2%	112%	106%	88.3%	110%	100%	103%	99.7%	94%	92.8%	107%	–
CC(=O)Nc1ccc(NC(=O)c2ccc([As](O)O)cc2)cc1	103%	116%	118%	131%	104%	112%	-2.06% (active)	114%	107%	108%	108%	33.1%	113%	88.3%	47.6%	109%	118%	88.8%	104%	101%
CC[C@H](C)[C@H](NC(=O)c1nccn1C)C(=O)N(C)[C@H](C[C@@H](OC(C)=O)c1nc(C(=O)N[C@@H](Cc2ccccc2)C[C@H](C)C(=O)OC)cs1)C(C)C	29.8%	37.1%	43.9%	16.6%	9.82% (active)	29.9%	-26.7% (active)	25.2%	30.8%	-12.8% (active)	4.69% (active)	6.34% (active)	71.6%	-5.75% (active)	-0.416% (active)	25.6%	4.7% (active)	-31.7% (active)	54.2%	–
C[C@@]12CC[C@@H](O)C[C@@H]1CC[C@H]1[C@H]2CC[C@@]2(C)[C@H](c3ccc(=O)oc3)CC[C@@]12O	-50% (active)	-91.9% (active)	-45.3% (active)	-75.3% (active)	-78.7% (active)	-13.1% (active)	-26% (active)	-61.9% (active)	-51.1% (active)	-68.1% (active)	-97.4% (active)	0.291% (active)	-45.4% (active)	-33.9% (active)	-39.9% (active)	-73.1% (active)	-84.5% (active)	-85.4% (active)	-78.8% (active)	–
O=C([O][Hg][c]1ccccc1)c1ccccc1	1.89% (active)	96.4%	67.7%	-33.7% (active)	11.7%	-61.3% (active)	-64.1% (active)	76.2%	-93.8% (active)	-70% (active)	-35.7% (active)	-21.4% (active)	-4.96% (active)	-53.1% (active)	-72.4% (active)	-34.9% (active)	56.8%	19.4%	-30% (active)	–
Fc1c[c-]c(-c2ccccn2)c(F)c1.[CH3-].[Pt+2].c1ccc([PH+](c2ccccc2)c2ccccn2)cc1	0.331% (active)	-53.6% (active)	19.4%	22.3%	3.22% (active)	-25.6% (active)	-37.9% (active)	11.5%	-1.65% (active)	-31.5% (active)	15.9%	4.86% (active)	-75.5% (active)	-70.6% (active)	-64.8% (active)	22.8%	5.67% (active)	-46.7% (active)	0.865% (active)	-30.4% (active)
O=C1C2C(C(=O)[N]1[Hg][c]1cccs1)C1(Cl)C(Cl)=C(Cl)C2(Cl)C1(Cl)Cl (centres undefined)	-1.96% (active)	97.1%	78.3%	10.5%	52.7%	-51.4% (active)	-89.8% (active)	80.4%	-90.2% (active)	-71.4% (active)	53.8%	-2.45% (active)	-63.7% (active)	-56.2% (active)	-83.5% (active)	32.3%	58.3%	12.6%	-50.8% (active)	–
COc1cccc(/C=C/[N+](=O)[O-])c1	43.3%	65.2%	88.8%	89.9%	100%	78.9%	63.2%	61.2%	54.6%	19.5%	-2.85% (active)	7.02% (active)	89.8%	87.6%	-60.7% (active)	78.2%	84.3%	50.8%	83.1%	12.3%

Source: PubChem BioAssay (NCI)
